Each structure is given as a SMILES string. Values joined by “and” are separate entries in the source; they are usually repeats but may differ in a detail not shown here. Equal values may be shown once. Hit rate of the full screen: of about 340,000 compounds, about 210 (0.062%) were called active. The full list was thinned out, with actives kept by preference. Unmarked numbers belong to inactive results. No stated cut-off is given here; in the data, active means inhibition above about 30% (passing the limit was not always enough); inconclusive means no clear call, values can overlap the other calls.

What is called inhibition is the change of the read-out against control, counted positive when it falls.

In the assay the test system is PvdQ acylase [Pseudomonas aeruginosa LESB58]. Put plainly: P. aeruginosa PvdQ acylase inhibitors, primary screen, biochemical, fluorescence, plate reader and imaging, single point (AID 488965).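 Further: 0% = vehicle neutral wells and 100% = reference inhibitor wells.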 The settings on record: purified PvdQ acylase, at 10 µM, stronger effect = higher value.
As to `CC1Cc2ccccc2N1S(=O)(=O)c1ccc(Cl)nc1` (configuration not stated), the inhibition was 24.3%.

Turning to `O=C(NCc1cccc(CNC(=O)Nc2cccc(O)c2)c1)Nc1cccc(O)c1`, the inhibition was 8.11%.

With `O=C(c1cccs1)C1C(c2ccc(Br)cc2)NC(=S)NC1(O)C(F)(F)F` (configuration not stated), the inhibition is -1.76%.

As for `Cc1ccc(C(=O)COC(=O)c2cccc(N3C(=O)c4c(C)nc5ccccc5c4C3=O)c2)cc1C`, the inhibition was -0.235% and -7.76%.

Consider `CC(C(=O)Nc1ccccc1-c1ccccc1)N1CCOCC1` (configuration not stated), for which the inhibition is 4.97%.

For `COc1ccccc1C1=CC(=O)C[C@H](c2ccc(F)cc2)C1`, the inhibition is 2.08%.

For the compound `CC(C)=CCC/C(C)=C/C(=O)O`, the inhibition is -3.82%.

`Cc1ccc(N(C(=O)Cc2cccs2)C2C=CS(=O)(=O)C2)cc1Cl` (configuration not stated): the inhibition was -5.8%.

For the compound `O=c1cc(Cl)c2ccccc2n1-c1ccccc1`, the inhibition was -10.1%.

`O=C(N/N=C/c1cccc(OC(=O)c2ccc([N+](=O)[O-])cc2)c1)c1cccnc1`: the inhibition was -8.47%.

For `CCOc1ccc(/C=C(/NC(=O)c2ccccc2)C(=O)NCCC(=O)O)cc1`, the inhibition was 3.82%.

For the compound `CN(C)c1nnnn1-c1ccc(Cl)cc1`, the inhibition was -0.634%.

Turning to `COC(=O)c1c(NC(=O)CN2C(=O)NC(CCc3ccccc3)C2=O)sc2c1CCCCC2` (configuration not stated), the inhibition was 2.45%.

Turning to `CC(C)(CSc1nncn1/N=C/c1ccco1)NS(=O)(=O)c1ccc(Cl)cc1`, the inhibition is -10%.

Turning to `O=C1CN(C(=O)COC(=O)/C=C/c2ccc(F)cc2)c2ccccc2N1`, the inhibition was -0.579%.

With `CC(OC(=O)CCc1nc(=O)c2ccccc2n1C)C(=O)NCc1ccc2c(c1)OCO2` (configuration not stated), the inhibition is 11.9%.

As for `CCCCNC1(C#N)CCN(Cc2ccccc2)CC1`, the inhibition was -10.8%.

As to `CCOc1cccc(OCCCOc2cccc3cccnc23)c1`, the inhibition is -17.7%.

Consider `CCOc1cc(/C=C2\SC(N3CCCC(C)C3)=NC2=O)ccc1O` (configuration not stated), for which the inhibition is -6.66%.

With `Cc1nnc(SC(C)C(=O)Nc2ccc(S(=O)(=O)NC3CCCCC3)cc2)s1` (configuration not stated), the inhibition is 7.56%.

`NC(=O)c1ncc(C(F)(F)F)cc1Oc1ccc(F)cc1`: the inhibition was -11.7%.

Turning to `O=C(NCCOc1ccccc1F)Nc1ccc(Br)cc1`, the inhibition is -15.7%.

Turning to `Cc1c(C(=O)NC(=S)NCc2cccnc2)oc2ccccc12`, the inhibition is -8.97%.

Turning to `Cc1ccc(NC(=O)CC2C(=O)N(Cc3ccccc3)C(=S)N2NC(=O)c2cccc(F)c2)c(C)c1` (configuration not stated), the inhibition is 5.2%.

Take `O=C(CCCN1C(=O)CSc2ncccc21)N1CCN(c2cccc(C(F)(F)F)c2)CC1`: the inhibition is -3.29%.

As for `COc1ccc(/C(N)=N/OC(=O)CCCc2ccccc2)cc1`, the inhibition was 12.9%.

With `OCCn1c(-c2ccccc2)csc1=Nc1ccccc1`, the inhibition was -14.6%.

Take `COc1cccc(C2=CC(=O)C[C@H](c3ccc(OC)c(OC)c3)C2)c1`: the inhibition was -0.585%.

As for `COc1ccc(N2C(=O)CC(Sc3n[nH]c(-c4ccc(C)cc4)n3)C2=O)cc1` (configuration not stated), the inhibition was -16%.

As to `CCc1cccc(NC(=O)CCCN2C(=O)C(c3ccccc3)Oc3cccnc32)c1` (configuration not stated), the inhibition is -6.79%.

With `O=C(CSc1nnc(-c2cccnc2)n1CCc1ccccc1)NCc1ccccc1`, the inhibition is -11.6%.

As to `O=C(Nc1ccc(Cl)cc1)c1cccc(OC(=S)N2CCOCC2)c1`, the inhibition was -4.62%.

These data come from PubChem BioAssay AID488965 (Broad Institute, 2010).
